Test results taken from PubChem BioAssay AID2690 (NMMLSC, 2010).
The whole screen tested about 330,000 compounds, of which about 590 (0.18%) were called active. This excerpt belongs to a sample that is enriched for actives. A number with no mark means an inactive call.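 Rule for the calls: active = superoxide response under a set limit, about three screen SD below normal (cut at about 65% in these data); inactive = the rest.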

Assay: yeast aging ROS inhibitors as calorie-restriction mimetics – HTS, primary screen (AID 2690);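 note: yeast aged for seven days with compound at 30 °C before DHE staining; 100% = average MFI of all compound-treated wells on the plate with controls excluded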
Conditions: S. cerevisiae aged cells, superoxide DHE fluorescence; at 10 µM; active compounds read low

Row | SMILES | superoxide response (% of plate mean)
1 | O=[N+]([O-])c1ccc2c(c1)Nc1nc3ccccc3nc1N2 | 61.2% (active)
2 | Cc1nc([N+](=O)[O-])cn1CC(=O)Nc1ccc(Cl)cc1 | 104%
3 | O=C(Oc1c(-c2ccco2)oc2ccccc2c1=O)c1cccnc1 | 104%
4 | OC(c1nc2ccccc2[nH]1)C(O)C(O)C(O)c1nc2ccccc2[nH]1 (stereo not drawn) | 59.9% (active)
5 | CCOC(=O)C1=CN(Cc2ccc(Br)cc2)S(=O)(=O)N(C)C1C (stereo not drawn) | 105%
6 | NS(=O)(=O)c1ccc(CCNC(=O)CN2C(=O)c3ccccc3S2(=O)=O)cc1 | 111%
7 | O=C(Nc1ccccc1C(=O)N1CCCCCC1)c1ccccc1Cl | 106%
8 | O=S(=O)(N1CCOCC1)N1CCN(c2ccccc2F)CC1 | 90.5%
9 | O=C1/C(=C/c2ccc(F)cc2)SC(=S)N1NS(=O)(=O)c1ccccc1 | 107%
10 | Cc1ccc(S(=O)(=O)N(CC(=O)NCc2ccco2)c2ccccc2C)cc1 | 111%
11 | CC(C(=O)N=Nc1c(O)n(C)c2ccc(Br)cc12)n1cnc2ccccc2c1=O (stereo not drawn) | 89.3%
12 | O=C(Nc1ccccc1N1CCCC1)c1ccc2ccccc2c1 | 59% (active)
13 | CCc1ccccc1N(CC(=O)NCC1CCCO1)C(=O)CCC(=O)Nc1nccs1 (stereo not drawn) | 88%
14 | Cc1c(NC(=O)c2cc(-c3ccc(Br)cc3)on2)c(=O)n(-c2ccccc2)n1C | 98.6%
15 | Cc1cc(=O)n(C)c(=O)n1CCCNc1ccccc1 | 84.6%
16 | Cc1ccc(-c2noc(CNC(=O)c3ccoc3C)n2)cc1 | 85%
17 | O=[N+]([O-])/C(N=Nc1ccccc1)=N\Nc1ccccc1 | 102%
18 | CN1CCN(c2cc3c(cc2F)c(=O)c(C(=O)O)cn3CCF)CC1 | 60.4% (active)
19 | Cc1ccc(NC(=O)Cn2nc(C)c3ccccc3c2=O)c(C)c1 | 54.4% (active)
20 | C=C(C)CNC(=O)c1ccc(OC2CCN(C(=O)COC)CC2)cc1 | 103%
21 | Cc1ccccc1N1CCN(C2CCCN(C(=O)c3cn4c(C)cccc4n3)C2)CC1 (stereo not drawn) | 98.9%
22 | Cc1ccc(-c2nn(C(C)(C)C)c3ncnc(N)c23)cc1 | 55.4% (active)

Row | SMILES | superoxide response (% of plate mean)
23 | CCn1nccc1C(=O)Nc1ccc(S(=O)(=O)NC23CC4CC(CC(C4)C2)C3)cc1 | 114%
24 | COc1ccc(C2=Nc3cc(C)ccc3OC2)cc1 | 99.1%
25 | C/C(CC(=O)NC(C)c1ccccc1)=N\NC(N)=S (stereo not drawn) | 105%
26 | CCNC(=S)Nc1cccc(Cl)c1C | 97.2%
27 | COc1ccc([N+](=O)[O-])cc1-c1nc2ccccc2nc1-c1ccccc1 | 99.1%
28 | CC(=O)c1ccc(N2CCN(S(=O)(=O)c3ccc4c(c3)CC(=O)N4C)CC2)cc1 | 97.6%
29 | O=C(NC1CCN(Cc2ccccc2)CC1)c1ccc(Oc2cc(Cl)cc(Cl)c2)o1 | 87.6%
30 | Cc1ccccc1NC(=O)NCC1CCN(Cc2cccc(Cl)c2)CC1 | 36.3% (active)
31 | COc1ccc(/C=C/CN2CCCC(C(=O)c3cc(F)ccc3F)C2)cc1 (stereo not drawn) | 100%
32 | O=C(NCc1ccc(F)cc1)C1CCC(CNc2c(N3CCOCC3)c(=O)c2=O)CC1 (stereo not drawn) | 96.9%
33 | OC(c1nc2ccc(F)cc2[nH]1)C(O)c1nc2ccc(F)cc2[nH]1 (stereo not drawn) | 103%
34 | Cc1cc2ncn(CCCCOc3ccccc3)c2cc1C | 80.1%
35 | CC(C)(C)C(=O)NC1CC2CCCC(C1)N2C(=O)Nc1ccccc1F (stereo not drawn) | 103%
36 | C/C(CC(=O)NC(C)(C)C)=N\NC(=O)c1ccco1 | 92.3%
37 | COc1ccc(-c2nonc2NC(=O)c2oc3ccc(F)cc3c2C)cc1OC | 80.1%
38 | CC(=O)C[C@@H](O)CC(=O)[C@H]1OC(=O)CCCCCCc2ccccc21 | 62.5% (active)
39 | Cc1c(C(=O)OCC(=O)N(CCC#N)c2ccccc2)oc2c1ccc1ccccc12 | 86.3%
40 | COc1ccc(-c2nc(CS(=O)CC(=O)N3CCc4ccccc4C3)c(C)o2)cc1 (stereo not drawn) | 92.3%
41 | Cc1cc(NS(=O)(=O)c2ccc(NC(=O)c3cccc(OC(F)F)c3)cc2)nc(C)n1 | 103%
42 | O=C1CCCCC1C(=O)c1ccccc1 (stereo not drawn) | 88.5%
43 | O=C(O)CC/C(=N\NC(=O)c1ccc(F)cc1)c1ccc(Br)cc1 | 97.4%
